Measured values reported in PubChem BioAssay (Tox21).
Results filed as inconclusive are left out. A number with no mark means an inactive call. The source made the active and inactive calls. Calls follow the shape of the dose curve; as a rule, active = well fitted inhibition curve with a large enough effect in the repeat runs; inconclusive = weak or mixed curves, or effect the other way; inactive = no such curve, though single readings can be large or run the other way.

Target: Nuclear receptor ROR-gamma (Homo sapiens) (UniProt P51449)
Experiment: qHTS assay to identify small molecule antagonists of the retinoid-related orphan receptor gamma (ROR-gamma) signaling pathway (AID 1159521; also: nearly all actives have a fitted effect of over 50% in size; as to activity change, negative = inhibition: top concentration of the series differs between compounds)
Conditions: Tet-on RORgamma CHO cells, RORE-luciferase, 16 h; series mostly up to 92.4 µM; activity change, negative = inhibition: at the top concentration
Excerpt: U.S. Tox21 Program National Center for Advancing Translational Sciences [NCATS] NIH Chemical Genomics Center [NCGC] U.S. Environmental Protection Agency [EPA] National Institutes of Environmental Health Sciences [NIEHS] National Toxicology Program [NTP] U.S. Food and Drug Administration [FDA] Tox21 Assay Overview: Nuclear steroid hormone receptors are involved in many biological processes including inflammatory responses, cell proliferation, and apoptosis. Environmental factors or compounds disrupting these nuclear receptor pathways and gene expression may promote susceptibility to immunotoxicants and autoimmune diseases. One important group of these expression factors are the retinoid-related orphan receptors. To assess compounds that may interfere with the retinoid-related orphan receptor gamma (ROR-gamma) transcription factor, a cell-based luciferase assay was used. The CHO cell-based assay utilizes a TET-inducible ROR expression factor and ROR response element-LUC reporter gene. Reporter gene activity was induced using Doxycycline Hyclate and measured after 16 hr incubation. Tet-on ROR gamma CHO cells were used to screen against the Tox21 10K compound library for ROR gamma antagonists by quantification of decreased reporter gene activity in terms of decreased luminescence.
Tox21 Assay Protocol Summary: Tet-on ROR gamma CHO cells were dispensed at 1,000 cells in 4 uL of culture medium per well into white wall/solid bottom 1536-well plates using a Multidrop Combi (Thermo Scientific, Waltham, MA) dispenser. Following incubation at 37 C and 5% CO2 for 4 hr, 23 nL of compounds dissolved in DMSO, positive controls or DMSO only were transferred by a Pintool station (Kalypsys, San Diego, CA) and after 2 hr incubation at 37 C, one ul of 1 uM (final concentration) of Doxycycline Hyclate was added to all the wells by using a Flying Reagent Dispenser (FRD) (Aurora Discovery, San Diego, CA). After 16 hr incubation at 37 C and 5% CO2, 5 uL of ONE-Glo reagent (Promega Corporation, Madison, WI) was added to each assay plate using FRD. After 30 min incubation at room temperature, luminescence was quantified on a ViewLux plate reader (Perkin Elmer, Waltham, MA).
% is scaled to controls: 0 for no effect and ±100 for the full control effect; potency is read from the fitted curve at half-maximal effect.

SMILES | activity change, negative = inhibition | Potency
COCCOCCO | 24.9% | –
O=C1NCN(c2ccccc2)C12CCN(CCCOc1ccc(F)cc1)CC2 | – | 23.7 µM (active)
O=C(O)c1ccccc1C(=O)Nc1cccc2ccccc12 | -6.04% | –
C=CCC1([C@H](C)CCC)C(=O)NC(=O)NC1=O | -14.5% | –
C=CC(=O)OC(C)(C)C | -16.6% | –
CC(C)(CCl)C(=O)Cl | 61.8% | –
Cc1ccccc1CCl | 24.8% | –
O=C(O)C(F)(F)C(F)(F)C(F)(F)C(F)(F)C(F)(F)C(F)(F)C(F)(F)C(F)(F)C(F)(F)F | -17.4% | –
COP(=S)(OC)Oc1cc(Cl)c(I)cc1Cl | -15.8% | –
c1cc2ccc3cccc4ccc(c1)c2c34 | 54.4% | –
CC(C)N(CCC(C(N)=O)(c1ccccc1)c1ccccn1)C(C)C (stereo not given) | 11.3% [at 42.5 µM] | –
COC(=O)C(Cl)C(=O)OC | 0.0256% [at 42.5 µM] | –
CC/C(=N\OC/C=C/Cl)C1=C(O)CC(C2CCOCC2)CC1=O (stereo not given) | 2.79% | –
COC(C)(C)CCC[C@H](C)C/C=C/C(C)=C/C(=O)OC(C)C | -11.8% | –
O=C1CN=C(c2ccccc2)c2cc(Cl)ccc2N1CC1CC1 | -24.1% | –
CC1C(=O)C[C@]2(C(C)C)C[C@H]12 (stereo not given in full) | -10.6% | –
NCC(CC(=O)O)c1ccc(Cl)cc1 (stereo not given) | 4.26% [at 0.35 µM] | –
CCC(Cl)CCl (stereo not given) | 20.6% | –
Sc1ccccc1Cl | 0.942% [at 42.5 µM] | –
COP(=S)(OC)Oc1ccc([N+](=O)[O-])cc1Cl | – | 43.3 µM (active)

SMILES | activity change, negative = inhibition | Potency
CCOP(=S)(OCC)Oc1cc(Cl)c(Br)cc1Cl | -13.5% | –
CN1C(=O)NC(=O)C(C)(C2=CCCCC2)C1=O (stereo not given) | -14.1% [at 42.5 µM] | –
Cc1ccc(-c2c(Cl)nc(C#N)n2S(=O)(=O)N(C)C)cc1 | – | 21.7 µM (active)
CS/C(C)=N/OC(=O)N(C)SN(C)C(=O)O/N=C(\C)SC | – | 38.6 µM (active)
COC(N)=O | -18.4% | –
CCBr | 44.2% | –
CCCCCCC#N | -17.5% | –
CCCCCCCCCC(=O)O[C@H]1CC[C@H]2[C@@H]3CCC4=CC(=O)CC[C@@H]4[C@H]3CC[C@]12C | 3.96% [at 42.5 µM] | –
CC(Cl)C(C)Cl (stereo not given) | -2.28% | –
O=S1OC[C@@H]2[C@H](CO1)[C@]1(Cl)C(Cl)=C(Cl)[C@@]2(Cl)C1(Cl)Cl (stereo not given in full) | – | 54.5 µM (active)
O=C(O)C1(c2ccc3c(c2)OC[C@H](Cc2ccc(-c4ccccc4)cc2)[C@H]3O)CCCC1 | – | 54.5 µM (active)
N#Cc1ccc(Cl)cc1 | 22.6% | –
OCCCBr | 39.7% | –
CO/N=C(/C(=O)OC)c1ccccc1COc1ccccc1C | – | 2.73 µM (active)
CCOC(=O)[C@]1(c2ccccc2)Oc2ccccc2[C@@H]1N | -16.8% | –
OC(c1ccc(Cl)cc1)(c1ccc(Cl)cc1)c1cccnc1 | – | 54.5 µM (active)
CN(N=O)c1ccc([N+](=O)[O-])cc1 | 4.94% | –
CCOP(=O)(OCC)SCCSCC | – | inactive
C/C=C/C=O | -22.6% | –
N#Cc1cc(I)c(O)c(I)c1 | – | 24.3 µM (active)
